Test results: PubChem BioAssay AID602332 (National Center for Advancing Translational Sciences (NCATS), 2012)
Where “and” joins values, the source holds several entries; their conditions need not be identical. Equal values may be shown once. About 75 (0.02%) of roughly 420,000 compounds were called active. Calls come from the whole dose curve; as a rule, active = well fitted activation curve with a large enough effect; inconclusive = small, poorly fitted or top-dose-only effect; inactive = no such curve, though single readings can be large or run the other way. What follows is part of a selection rich in actives, with near analogues and random picks from the rest. Some structures have more than one record in an assay (separate samples or runs), and their calls can disagree.

test: qHTS for Inducers of the Endoplasmic Reticulum Stress Response (ERSR) in Human Glioma: qHTS; settings: U87-MG GRP78 promoter luciferase reporter, 16 h; activation: active compounds read high; note: nearly all actives have a fitted effect of over 35% in size; for activation: % of control where 0% means no effect
From the text: Primary protein unfolding takes place for many diseases, including diabetes and hypoxia, , and triggers a reaction in the cells called ER stress response (ERSR). ). ERSR is designed as a repair mechanism, but ultimately leads to cell death via apoptosis if conditions triggering protein unfolding persist (1). The molecular clue to ERSR activation is the enhancement of the expression of key molecular chaperones, including the glucose regulated protein (GRP) 78. GRP78 is the main sensor for protein folding and the main actuator of the ERSR.
In a collaboration between the Southern Research Institute and the NIH Chemical Genomics Center, a cell based screen was developed that reliably uses GRP78 as a sensor to identify small molecules as inducers of ERSR. In resting conditions, GRP78 binds proteins and acts as a natural repressor. Once unfolded proteins are present in the ER, GRP78 releases some of the repressors and binds to the unfolded proteins. The release of the repressors executes the ERSR program. Using a human glioma cell line in a miniaturized, luminescent format, a high-throughput screen was developed to identify actuators of the ERSR.
(1) Soboloff, J. and S. A. Berger (2002). "Sustained ER Ca2+ depletion suppresses protein synthesis and induces activation-enhanced cell death in mast cells." J Biol Chem 277(16): 13812-20.
NIH Chemical Genomics Center [NCGC]
NIH Molecular Libraries Probe Centers Network [MLPCN]
Assay Submitter (PI): Maurizio Grimaldi, Southern Research Institute
Stable transfected human glioma cell line, U87-MG, are dispensed at density 1000 cells/well into Greiner white solid bottom 1536-well assay plates. Compounds are transferred via Kalypsys pin tool equipped with 1536-pin array (10nl slotted pins, V&P Scientific, San Diego, CA). The assay plates will be incubated for 16 hours and developed by adding appropriate quantities of the Promega Bright Glo reagent. The plates will be incubated at room temperature for 10 minutes prior to being transferred into a ViewLux high-throughput CCD imager (PerkinElmer), wherein end-point measurements of luminescence are acquired.
Potency is the fitted concentration of half-maximal effect.

SMILES	activation	Potency
CC1=C(/C=C/C(C)=C/C=C/C(C)=C/C=C/C=C(C)/C=C/C=C(C)/C=C/C(=O)[C@]2(C)C[C@@H](O)CC2(C)C)C(C)(C)C[C@H](O)C1	-0.817% (inactive)	
OCC1CCCN(c2nc3cc4c(cc3cc2CNCc2cccs2)OCO4)C1 (stereo not given)	-3.02% (inactive)	
CNCCCOc1cc2nc(N3CCCN(C)CC3)nc(NC3CCN(C)CC3)c2cc1OC	-4.57% (inactive)	
CN(Cc1cccc2ncccc12)C(=O)c1cnn(-c2nccc(-c3ccccc3F)n2)c1C1CC1	-10.9% (inactive)	
COC(=O)c1ccccc1-c1cc(C)cc2c1OC(CNC(=O)C1CCOC1)C2 (stereo not given)	-1.81% (inactive)	
CC(C)N1C[C@@H](NCc2ccccc2O)C[C@H]1C(=O)N1CCN(c2cccc(C(F)(F)F)c2)CC1	-4.06% (inactive)	
O=C(NCC1(N2CCCCC2)CCCCC1)c1cccc(S(=O)(=O)Nc2ccccc2Cl)c1	-4.77% (inactive)	
CO[C@@]12[C@@H](COC(N)=O)C3=C(C(=O)C(C)=C(N)C3=O)N1C[C@@H]1N[C@@H]12	-2.04% (inactive)	
CC(O)(COc1ccccc1)c1ccc2c(c1)CN(Cc1cn[nH]c1-c1ccc(F)cc1)CCO2 (stereo not given)	-3.22% (inactive)	
CCOCCOC(=O)C(C)Oc1ccc(Oc2ncc(C(F)(F)F)cc2Cl)cc1 (stereo not given)	3.45% (inactive)	
C[C@]12CC[C@@H]3C(=CCc4cc(O)ccc43)[C@@H]1CCC2=O	2.61% (inactive)	
CCOC(=O)N1CCC(N2CCOc3ccc(CN4CCC(O)(c5cccnc5)CC4)cc3C2)CC1	-2.68% (inactive)	
C=COC(=O)N1CCN(/[N+]([O-])=N/Oc2ccc([N+](=O)[O-])cc2[N+](=O)[O-])CC1	-11% (inactive)	
O=S(O)S(=O)(=O)O	-8.27% (inactive)	
O=C1C[C@H]2C=CCc3cccc(c32)CN1Cc1ccccc1	-0.186% (inactive)	
CCCCc1nn(-c2ccccc2C(F)(F)F)c(=O)n1Cc1ccc(-c2ccccc2S(=O)(=O)NC(=O)c2sccc2C)cc1	-2.91% (inactive)	
C#C[C@]1(O)CC[C@H]2[C@@H]3CCC4=CC(=O)CC[C@@H]4[C@H]3CC[C@@]21CC	3.01% (inactive) and -1.02% (inactive)	20 µM (active)
COC(=O)NC(c1ccccc1)[C@]1(C(C)=O)CCCC1=O (stereo not given in full)	-3.63% (inactive)	
CO[C@@H]1COC(=O)[C@H](Cc2ccccc2)NC(=O)C/C=C\[C@@H](C)[C@H](OC)COC(=O)[C@@H](C)NC(=O)C/C=C\[C@H]1C	-5.06% (inactive) and -3.17% (inactive)	
COc1ccc(COC(=O)N/N=C2/C[C@@H](O)[C@@H](O)[C@@H]3[C@@H]4C(=O)N([C@@H](C)c5ccccc5)C(=O)[C@H]4CC[C@@H]23)cc1	-1.75% (inactive)	
Cc1ccc(-c2ccc(C(=O)N3CCc4nnc(CNC(=O)c5ccccc5)n4CC3)cc2)cc1	-3.28% (inactive)	
COC(=O)C1CCCCN1Cc1ccc2c(c1)CN(Cc1cc(OC)c3c(c1)OCO3)CCO2 (stereo not given)	0.195% (inactive)	
COCCN1CCN(C(=O)c2sc3ncnc(NCC4CCCO4)c3c2C)CC1 (stereo not given)	-1.15% (inactive)	

SMILES	activation	Potency
COc1ccc2c(c1)NC(=O)C2CC(=O)N1CCOc2c(cc(-c3cnc4ccccc4c3)cc2OC)C1 (stereo not given)	-6.72% (inactive)	
COc1cc(C[C@H]2NCCc3cc(O)c(O)cc32)cc(OC)c1OC	-2.86% (inactive)	
CC[C@H](C)[C@H](NC(=O)[C@@H](N)CCC(=O)O)C(=O)N[C@@H](CC(C)C)C(=O)N[C@@H](CC(=O)O)C(=O)N[C@H](C(=O)N1CCC[C@H]1C(=O)N[C@@H](CO)C(=O)N[C@H](C(=O)O)[C@@H](C)O)C(C)C	-2.27% (inactive)	
c1ccc(CN2CCN(Cc3ccc4c(c3)CN(Cc3c[nH]c5ccccc35)CCO4)CC2)nc1	-3.67% (inactive)	
CN1CCc2nc(-c3ccccc3)c(-c3ccccc3)cc2C1	-5.76% (inactive)	
O=C1[C@H]2[C@H]3[C@H](O)[C@H](O)C/C(=N/OCc4ccccc4)[C@H]3CC[C@@H]2C(=O)N1Cc1ccccc1	-3.44% (inactive)	
N[C@@H](C(=O)O)c1ccc(P(=O)(O)O)cc1	-4.34% (inactive)	
Cc1ccc2c(C)nc(N3CCCC(C(=O)NC(C)(C)CO)C3)nc2c1 (stereo not given)	-2.4% (inactive)	
O=C1CCN(Cc2ccc(-c3ccccc3)cc2)CCN1Cc1ccccn1	2.1% (inactive)	
CO[C@H]1[C@H](NC(=O)C(C)C)c2ccccc2C12CCN(Cc1cnc(N(C)C)s1)CC2	-3.14% (inactive)	
N#Cc1ccccc1-c1ccc2ncnc(NCc3cccnc3)c2c1	-2.79% (inactive)	
COc1ccccc1C(=O)N[C@@H]1c2ccccc2C2(CCN(C(=O)c3csnn3)CC2)[C@H]1OC	0.874% (inactive)	
COc1ccc(CN2CCC3(CCC(CNC(=O)c4ccco4)O3)CC2)cc1OC (stereo not given)	0.172% (inactive)	
COc1cc(=O)n2c(c1C(=O)N(C)Cc1nccs1)CCN(Cc1ccc(Cl)cc1)CC2	-5.15% (inactive)	
C=C1C(=O)C23C(O)C1CCC2[C@]12COC3(O)C(O)C1C(C)(C)CC[C@H]2O (stereo not given in full)	-12.5% (inactive)	
Cc1ncc2c(c1CNS(=O)(=O)N(C)C)CCN(C(=O)c1ccccc1F)C2	-3.66% (inactive)	
CCOc1ccc2nc(N3CCCN(CCCn4cccn4)CC3)nc(C)c2c1	0.4% (inactive)	
Cn1nccc1C(=O)NCC1CCC2(CCN(Cc3c(O)ccc4ccccc34)CC2)O1 (stereo not given)	-1.48% (inactive)	
CCCC(=O)O[C@]1(C(=O)COC(=O)CC)CC[C@@H]2[C@@H]3CCC4=CC(=O)CC[C@]4(C)[C@H]3[C@@H](O)C[C@@]21C	-2.74% (inactive)	
CN1[C@H]2CC(OC(=O)[C@@H](CO)c3ccccc3)C[C@H]1[C@H]1O[C@H]12 (stereo not given in full)	-4% (inactive)	
CC(=O)OCC1OC(C#Cc2ccccc2Cl)C=CC1OC(C)=O (stereo not given)	-1.79% (inactive)	
Cc1ccc(C(=O)Nc2cccc(-c3nc(CNC(=O)c4ccccc4-n4cccn4)c(C)o3)c2)s1	-4.42% (inactive)	
O=C(c1ccncc1)N1CCC2(CCCN(C(c3ccccc3)c3ccccc3)C2)CC1		35.5 µM (active)

SMILES	activation	Potency
O=C(c1cccc(Cn2cccn2)c1)N1CCOc2c(cc(-c3csc4ccccc34)cc2OC2CCOC2)C1 (stereo not given)	-1.78% (inactive)	
COc1ccccc1C1CN(Cc2ccccc2O)Cc2ccccc2O1 (stereo not given)	-2.43% (inactive)	
CCOC(=O)Cc1cccc(-c2cc(CCCCCCc3ccc(O[C@H]4O[C@H](COC(C)=O)[C@@H](OC(C)=O)[C@H](OC(C)=O)[C@@H]4OC(C)=O)c(-c4cccc(CC(=O)OCC)c4)c3)ccc2O[C@H]2O[C@H](COC(C)=O)[C@@H](OC(C)=O)[C@H](OC(C)=O)[C@@H]2OC(C)=O)c1	-3.38% (inactive)	
CCOC(OCC)OCC	3.31% (inactive)	
COc1cc(=O)n2c(c1C(=O)NC(C)c1ccco1)CCN(Cc1cc(C)cc(C)c1)CC2 (stereo not given)	-3.17% (inactive)	
COc1cc(=O)n2c(c1C(=O)NC(C)c1ccco1)CCN(C(=O)c1cn3ccc(C)cc3n1)CC2 (stereo not given)	-2.08% (inactive)	
C=C(C)C1CC=C(C)C(O)C1 (stereo not given)		11.2 µM (active)
Cc1ccc(-c2ccnc(-n3ncc(C(=O)N(C)Cc4cccc5ncccc45)c3C3CC3)n2)o1	-4.64% (inactive)	
COc1ccc(CCNc2ncnc3sc(C(=O)N4CCCC4)c(C)c23)cc1OC	-0.648% (inactive)	
O=c1c(O)c(-c2ccc(O)cc2)oc2ccccc12	-1.19% (inactive)	
COc1cc([C@@H]2c3cc4c(cc3[C@@H](O[C@@H]3O[C@@H]5CO[C@@H](C)O[C@H]5[C@H](O)[C@H]3O)[C@H]3COC(=O)[C@H]23)OCO4)cc(OC)c1OP(=O)(O)O	-3.95% (inactive)	
COc1cc(=O)n2c(c1C(=O)N(C)Cc1nonc1C)CCN(C(=O)c1ccc(C)cc1C)CC2	-4.93% (inactive)	
CCS(=O)(=O)Nc1cc(C(=O)N2C[C@@H](C)O[C@@H](C)C2)c2c(c1)nc(-c1ccccc1)n2C	-5.69% (inactive)	
CC(=O)/C(C)=N\O	-3.3% (inactive)	
Cc1c(C(=O)NCC2CCCN(C)C2)cnn1-c1nccc(-c2ccco2)n1 (stereo not given)	-1.59% (inactive)	
Cc1cccc(CNc2ccnc(-c3cccnc3)n2)c1	6.2% (inactive)	
O=C1NC(CC(=O)N2CCC(n3c(C4CCC4)nc4cccnc43)CC2)c2ccccc21 (stereo not given)	-7.83% (inactive)	
CC(=O)c1ccc(F)c(-c2cc(C)cc3c2OC(CNC(=O)Cc2c[nH]c4ccccc24)C3)c1 (stereo not given)	0.07% (inactive)	
N#Cc1cccc(-c2ccc3ncnc(NCc4cccs4)c3c2)c1	-10.9% (inactive)	
COc1ccc(/C=C/NC(=O)c2ccc(OC)cc2)cc1	-1.95% (inactive)	
Cn1c(=O)c(CCc2ccccc2)nc2cnc(Nc3ccccc3)nc21	-3.93% (inactive)	
CC1(C)[C@H](O[C@H]2O[C@H](C(=O)O)[C@@H](O)[C@H](O)[C@H]2O[C@@H]2O[C@H](C(=O)O)[C@@H](O)[C@H](O)[C@H]2O)CC[C@@]2(C)[C@H]1CC[C@]1(C)[C@H]2C(=O)C=C2[C@H]3C[C@@](C)(C(=O)O)CC[C@]3(C)CC[C@]21C	-2.51% (inactive)	
Cc1ccc(/C=C(\C#N)C(=O)Nc2cc(C)ccc2C)cc1	-3.56% (inactive)	
